Results from PubChem BioAssay (NCATS).
Unmarked numbers belong to inactive results. Inconclusive results are not listed. Activity calls are given as the source filed them. Unless noted, the call rests on the fitted dose curve; in most records, active means well fitted curve in either direction with a large enough effect (not every such curve was filed as active); inconclusive means small, poorly fitted or top-dose-only effect, or another doubt; inactive means flat fitted curve, though single readings scatter.

How the values were obtained:
[1] = molecular target: Lysosomal acid glucosylceramidase (Homo sapiens) (UniProt P04062); assay: Glucocerebrosidase-p2 (AID 348; in the data active means potency below about 10 µM; further: potency means the concentration at half of the fitted maximal effect); conditions: purified GBA, blue fluorogenic substrate, 40 min
How it was run: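 Normal human glucocerebrosidase (0.2 nM) with blue fluorogenic substrate (80 uM final) in citrate/phosphate pH 5.9 with 10mM sodium taurocholate, 0.01% tween-20; 40 min RT, NaOH/glycine stop; fluorescence Ex 365/Em 440; AC50 from a titration from 0.6 nM upwards.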

[2] = AP1 Signaling Pathway (AID 357); conditions: ME-180 AP-1-bla reporter, EGF-induced, beta-lactamase ratio, 5 h; at 7.69 µM (top of the series) unless noted;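 further: ME-180 reporter cells stimulated with EGF at its EC50 level; on the % scale 0 is the no-effect control and ±100 the full control effect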
How it was run: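 A ratiometric CCF4 readout (405 nm excitation; 460 and 530 nm emission) quantified AP-1-driven beta-lactamase in ME-180 cells after 5 h with compound and EC50 EGF; AC50 values were derived for activators and inhibitors.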

[3] = NFAT Signaling Pathway (AID 444); conditions: Jurkat NFAT-bla M1, carbachol, beta-lactamase ratio, 5 h; at 7.69 µM (top of the series) unless noted;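 further: carbachol stimulus at about its EC50 of 1 µM final; on the % scale 0 is the no-effect control and ±100 the full control effect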
How it was run: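 Read-out: CCF4 FRET ratio (460 nm/530 nm) after 1 h RT dye loading, used for %activity and AC50 from titration series. Cells: Jurkat NFAT-β-lactamase/M1 line, treated with compound plus 1 uM carbachol for 5 h, 37 °C.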

[4] = Stat Signaling Pathway (AID 446); conditions: ME-180 SIE beta-lactamase reporter, IL-6 stimulated, 5 h; at 7.69 µM (top of the series) unless noted;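 further: ME-180 cervical cancer cells given 40 pM IL-6 alongside compound; SIE-controlled beta-lactamase reporter measured as 460/530 nm FRET emission ratio; on the % scale 0 is the no-effect control and ±100 the full control effect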
How it was run: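 Overnight-plated ME-180 cells bearing a STAT Inducible Element beta-lactamase reporter; 5 h co-exposure to compound and 40 pM IL-6; values normalized to 300 pM IL-6 and 125 nM JAK inhibitor controls.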

[5] = molecular target: Glucocorticoid receptor (Homo sapiens) (UniProt P04150); assay: GR-EFC Redistribution (AID 451; calls by dose curve; further: potency means the concentration at half of the fitted maximal effect); conditions: CHO-K1 GR-EFC translocation, beta-gal luminescence, 2 h
How it was run: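 Translocation of GR-ED fusion to nuclear EA restores b-gal, read by luminescence after 1 h room-temperature detection. Engineered CHO-K1 biosensor cells, 1,000/well, exposed 2 h at 37 C to titrations up to 46 uM final.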

[6] = molecular target: 3',5'-cyclic-AMP phosphodiesterase 4B (Homo sapiens) (UniProt Q07343); assay: qHTS Assay for Inhibitors of PDE-IV (AID 607; active means well fitted activation curve with a large enough effect in the main read-out, with a control signal flat, not every such curve was filed as active; further: % of control where 0% means no effect); conditions: HEK293 ACTOne CNG channel cells, membrane potential fluorescence; series mostly up to 22.9 µM
How it was run: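 Live HEK293 cells with a modified cyclic nucleotide-gated (CNG) channel report intracellular cAMP via membrane-potential dye fluorescence (ex 535/em 590 nm). Endogenous PDE-IV was targeted. Compounds were tested at up to 22.9 uM final; RO 20-1724 100 uM served as control.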

[7] = molecular target: Glucocorticoid receptor (Homo sapiens) (UniProt P04150); assay: GR-GFP Redistribution (AID 450;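 active means compounds whose dose series gives a full or clear partial fitted curve of increased nuclear translocation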; further: potency means the concentration at half of the fitted maximal effect); conditions: U2OS GR-GFP nuclear translocation, laser cytometry, 2 h
[8] = molecular target: Mitogen-activated protein kinase 10 (Mus musculus) (UniProt Q61831); assay: JNK3 AlphaScreen Assay (AID 530); conditions: JNK3 lysate, c-Jun phosphorylation; series mostly up to 57.1 µM;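 further: kinase came from lysate of stimulated human HepG2 cells; signal reports phosphorylation of biotinylated GST-cJun 1-79 at Ser73 with 10 µM ATP; on the % scale 0 is the no-effect control and ±100 the full control effect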
How it was run: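 qHTS titrations with 15 min compound pre-incubation before adding ATP (10 uM final). Read-out: AlphaScreen of Ser73-phosphorylated biotin-GST-cJun using HepG2 lysate JNK3 activated by IL-1β and TNFα.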

[9] = molecular target: Cytochrome P450 2D6 (Homo sapiens) (UniProt P10635); assay: qHTS Assay for Inhibitors and Substrates of Cytochrome P450 2D6 (AID 891; active means well fitted curve in the direction sought with a large enough effect; an effect the other way counts as inactive or inconclusive; further: potency means the concentration at half of the fitted maximal effect; nearly all actives have a fitted effect of over 60% in size); conditions: recombinant CYP2D6, luciferin-ME EGE luminescence; series mostly up to 11.4 µM
How it was run: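 Luminescent read-out of luciferin formed by 5 nM human CYP2D6 demethylating 30 uM Luciferin-ME EGE (Km level) over 60 min at room temperature after NADPH regeneration addition. Data normalized to full inhibition by 1.43 uM quinidine.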

[10] = qHTS Assay for Identification of Small Molecule Agonists for Hypoxia Response Element Signaling Pathway (AID 914; active means well fitted activation curve with a large enough effect in the signal ratio, with a control signal flat, not every such curve was filed as active; the % refers to the signal ratio; further: % of control where 0% means no effect); conditions: ME-180 (cervical carcinoma) HRE-bla reporter, beta-lactamase ratio, CoCl2, 17 h; stronger effect = higher value
How it was run: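 Positive modulation of EC50 CoCl2-induced hypoxia response element signaling is measured in ME-180 cells with a beta-lactamase reporter. Compounds are titrated, incubation runs 17 hours, and %Activity derives from the blue/green ratio.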

[11] = molecular target: Cytochrome P450 3A4 (Homo sapiens) (UniProt P08684); assay: qHTS Assay for Activators of Cytochrome P450 3A4 (AID 885; active means well fitted curve in the direction sought with a large enough effect; an effect the other way counts as inactive or inconclusive; further: nearly all actives have a fitted effect of over 65% in size); conditions: recombinant CYP3A4, Luciferin-PPXE luminescence, 60 min; series mostly up to 57.1 µM
How it was run: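 Using 20nM recombinant human CYP3A4 in potassium phosphate (200mM), substrate Luciferin-PPXE at 25uM, luminescent luciferin detection followed a 60-min RT NADPH reaction; data scaled to 57 uM ketoconazole.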

[12] = molecular target: Cytochrome P450 2C19 (Homo sapiens) (UniProt P33261); assay: qHTS Assay for Inhibitors and Substrates of Cytochrome P450 2C19 (AID 899; active means well fitted curve in the direction sought with a large enough effect; an effect the other way counts as inactive or inconclusive; further: potency means the concentration at half of the fitted maximal effect; nearly all actives have a fitted effect of over 60% in size); conditions: recombinant CYP2C19, luciferin-H EGE luminescence; series mostly up to 11.4 µM
How it was run: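 Reactions contain 5nM enzyme, 10uM Luciferin-H EGE (KM) and 50mM KPO4; compound preincubates 10 min at 37C, NADPH regeneration starts turnover for 60 min. Luminescence after detection reagent gives activity.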

[13] = molecular target: Cytochrome P450 3A4 (Homo sapiens) (UniProt P08684); assay: qHTS Assay for Inhibitors and Substrates of Cytochrome P450 3A4 (AID 884; active means well fitted curve in the direction sought with a large enough effect; an effect the other way counts as inactive or inconclusive; further: potency means the concentration at half of the fitted maximal effect; nearly all actives have a fitted effect of over 50% in size); conditions: recombinant CYP3A4, Luciferin-PPXE luminescence; series mostly up to 57.1 µM
How it was run: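 Luminescent readout of luciferin produced by CYP3A4 (20 nM) dealkylation of Luciferin-PPXE, 25 uM (its KM). NADPH-driven reaction ran 60 min at RT after 10 min compound preincubation; data scaled to 57 uM ketoconazole as 100% inhibition.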

Cytochrome P450 3A4 (Homo sapiens), sequence (P08684 whole entry, looked up): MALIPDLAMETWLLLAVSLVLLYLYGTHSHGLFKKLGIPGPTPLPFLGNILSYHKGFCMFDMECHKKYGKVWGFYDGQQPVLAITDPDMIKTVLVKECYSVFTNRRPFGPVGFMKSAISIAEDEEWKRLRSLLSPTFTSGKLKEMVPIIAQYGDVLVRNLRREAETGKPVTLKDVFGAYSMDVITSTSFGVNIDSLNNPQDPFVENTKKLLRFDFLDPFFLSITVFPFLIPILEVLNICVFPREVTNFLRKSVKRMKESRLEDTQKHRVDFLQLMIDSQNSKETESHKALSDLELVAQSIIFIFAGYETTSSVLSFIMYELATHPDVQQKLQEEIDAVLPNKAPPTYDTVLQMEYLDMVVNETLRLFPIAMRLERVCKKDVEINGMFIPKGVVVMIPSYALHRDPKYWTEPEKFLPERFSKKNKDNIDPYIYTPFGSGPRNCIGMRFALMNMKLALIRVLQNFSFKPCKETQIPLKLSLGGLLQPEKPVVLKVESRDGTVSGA
Glucocorticoid receptor (Homo sapiens), sequence (P04150 whole entry, looked up, the tested form may be a part): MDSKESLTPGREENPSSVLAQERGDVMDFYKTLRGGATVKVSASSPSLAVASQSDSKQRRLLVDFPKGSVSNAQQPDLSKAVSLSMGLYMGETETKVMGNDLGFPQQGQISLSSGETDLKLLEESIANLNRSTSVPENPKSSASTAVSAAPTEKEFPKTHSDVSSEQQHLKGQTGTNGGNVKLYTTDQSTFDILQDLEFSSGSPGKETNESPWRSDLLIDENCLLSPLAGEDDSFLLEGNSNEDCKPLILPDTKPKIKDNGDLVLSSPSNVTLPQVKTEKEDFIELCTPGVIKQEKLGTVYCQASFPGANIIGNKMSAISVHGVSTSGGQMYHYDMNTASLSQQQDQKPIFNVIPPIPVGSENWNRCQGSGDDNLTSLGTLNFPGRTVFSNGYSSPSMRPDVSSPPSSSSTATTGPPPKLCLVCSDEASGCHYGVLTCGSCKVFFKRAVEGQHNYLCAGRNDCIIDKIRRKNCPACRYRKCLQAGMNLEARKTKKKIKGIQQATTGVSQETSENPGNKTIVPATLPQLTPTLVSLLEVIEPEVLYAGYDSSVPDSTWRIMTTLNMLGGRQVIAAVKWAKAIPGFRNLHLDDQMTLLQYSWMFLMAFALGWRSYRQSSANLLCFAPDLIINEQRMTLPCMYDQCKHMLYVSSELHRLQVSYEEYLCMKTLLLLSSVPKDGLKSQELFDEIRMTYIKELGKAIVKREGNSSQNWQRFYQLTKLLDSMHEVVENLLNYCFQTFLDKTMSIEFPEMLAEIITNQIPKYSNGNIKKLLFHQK
Lysosomal acid glucosylceramidase (Homo sapiens), sequence (P04062 whole entry, looked up): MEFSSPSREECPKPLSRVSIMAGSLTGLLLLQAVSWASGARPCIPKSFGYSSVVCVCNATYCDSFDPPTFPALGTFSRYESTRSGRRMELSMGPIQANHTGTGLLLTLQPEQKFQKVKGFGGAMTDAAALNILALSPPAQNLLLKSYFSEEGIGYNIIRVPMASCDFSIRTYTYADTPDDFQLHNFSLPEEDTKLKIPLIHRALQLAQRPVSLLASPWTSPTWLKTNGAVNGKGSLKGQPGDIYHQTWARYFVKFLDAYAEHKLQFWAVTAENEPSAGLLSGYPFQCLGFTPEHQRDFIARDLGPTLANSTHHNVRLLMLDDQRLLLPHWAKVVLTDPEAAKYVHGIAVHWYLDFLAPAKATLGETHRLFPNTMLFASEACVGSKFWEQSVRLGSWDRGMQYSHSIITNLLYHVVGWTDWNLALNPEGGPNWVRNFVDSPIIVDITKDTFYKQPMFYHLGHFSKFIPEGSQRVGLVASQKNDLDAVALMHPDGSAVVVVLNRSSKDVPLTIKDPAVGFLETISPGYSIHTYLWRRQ
3',5'-cyclic-AMP phosphodiesterase 4B (Homo sapiens), sequence (Q07343 whole entry, looked up): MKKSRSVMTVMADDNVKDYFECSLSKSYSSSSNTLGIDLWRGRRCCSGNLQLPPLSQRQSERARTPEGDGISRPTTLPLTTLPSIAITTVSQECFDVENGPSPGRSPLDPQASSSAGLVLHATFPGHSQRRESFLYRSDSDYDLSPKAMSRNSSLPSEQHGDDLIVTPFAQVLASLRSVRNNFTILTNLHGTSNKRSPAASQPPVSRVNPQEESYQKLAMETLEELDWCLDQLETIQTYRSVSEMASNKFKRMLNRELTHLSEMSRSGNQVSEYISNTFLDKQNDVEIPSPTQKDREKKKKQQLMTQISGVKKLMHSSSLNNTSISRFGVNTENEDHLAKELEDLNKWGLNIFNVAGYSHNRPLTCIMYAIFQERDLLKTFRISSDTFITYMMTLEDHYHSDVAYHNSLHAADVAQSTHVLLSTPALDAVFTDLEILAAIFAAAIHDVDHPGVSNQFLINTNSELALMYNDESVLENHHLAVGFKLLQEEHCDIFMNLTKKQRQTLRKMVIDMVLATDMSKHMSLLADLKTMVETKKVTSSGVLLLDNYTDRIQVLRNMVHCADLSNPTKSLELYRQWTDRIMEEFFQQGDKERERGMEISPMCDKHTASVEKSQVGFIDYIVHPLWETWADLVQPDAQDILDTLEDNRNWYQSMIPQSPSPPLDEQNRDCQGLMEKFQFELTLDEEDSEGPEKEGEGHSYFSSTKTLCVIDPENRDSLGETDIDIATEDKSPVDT
Cytochrome P450 2C19 (Homo sapiens), sequence (P33261 whole entry, looked up): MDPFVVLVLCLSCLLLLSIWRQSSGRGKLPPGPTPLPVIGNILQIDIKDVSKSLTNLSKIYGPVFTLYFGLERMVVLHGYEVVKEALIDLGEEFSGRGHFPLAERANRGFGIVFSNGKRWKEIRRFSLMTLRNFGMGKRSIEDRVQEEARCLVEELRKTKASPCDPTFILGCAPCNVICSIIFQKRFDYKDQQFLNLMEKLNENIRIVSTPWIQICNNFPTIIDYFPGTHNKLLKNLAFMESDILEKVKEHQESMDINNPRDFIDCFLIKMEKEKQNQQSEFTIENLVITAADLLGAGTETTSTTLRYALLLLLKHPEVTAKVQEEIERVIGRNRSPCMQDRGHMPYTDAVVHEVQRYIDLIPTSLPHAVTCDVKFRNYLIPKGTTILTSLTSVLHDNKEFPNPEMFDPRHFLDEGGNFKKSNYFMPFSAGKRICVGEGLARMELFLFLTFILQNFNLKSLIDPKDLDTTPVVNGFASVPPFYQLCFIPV
Cytochrome P450 2D6 (Homo sapiens), sequence (P10635 whole entry, looked up): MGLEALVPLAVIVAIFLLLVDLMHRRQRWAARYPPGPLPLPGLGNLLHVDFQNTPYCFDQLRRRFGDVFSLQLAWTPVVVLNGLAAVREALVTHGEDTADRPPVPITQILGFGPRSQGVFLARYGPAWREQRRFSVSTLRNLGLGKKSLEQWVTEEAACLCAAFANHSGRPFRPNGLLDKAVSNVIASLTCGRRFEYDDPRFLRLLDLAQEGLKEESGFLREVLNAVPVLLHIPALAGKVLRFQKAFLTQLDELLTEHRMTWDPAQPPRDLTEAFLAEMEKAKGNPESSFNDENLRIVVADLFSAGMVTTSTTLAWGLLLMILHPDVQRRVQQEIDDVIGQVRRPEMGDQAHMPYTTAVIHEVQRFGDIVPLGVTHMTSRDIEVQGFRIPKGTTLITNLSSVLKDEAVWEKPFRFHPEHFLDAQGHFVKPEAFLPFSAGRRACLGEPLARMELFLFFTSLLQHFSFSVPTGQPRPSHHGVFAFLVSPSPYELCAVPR

| SMILES | Potency [1] | activity change, negative = inhibition [2] | activity change, negative = inhibition [3] | activity, negative = inhibition [4] | Potency [5] | outcome [6] | Potency [7] | activity change, negative = inhibition [8] | Potency [9] | activation [10] | activity change, positive = activation [11] | Potency [12] | Potency [13] |
| --- | --- | --- | --- | --- | --- | --- | --- | --- | --- | --- | --- | --- | --- |
| NCCc1c[nH]c2ccc(OC(=O)C(=O)O)cc12 | > 11.4 µM | 9.07% | 6.17% | 10.1% | > 9.22 µM | inactive | – | – | – | – | – | – | – |
| O=C(Oc1ccc(S(=O)(=O)F)cc1F)c1ccccc1Cl | > 11.4 µM | -4.95% | 5.76% | -0.302% | > 9.22 µM | inactive | > 46 µM | – | – | – | – | – | – |
| CCc1ccc(CCN2CCCCC2)nc1 | > 11.4 µM | 15.5% | -21.3% | – | > 9.22 µM | inactive | – | 1.06% [at 11.4 µM] | 1.58 µM (active) | – | – | – | – |
| COc1cccc2c1C(=O)c1c(O)c3c(c(O)c1C2=O)C[C@](O)(/C(C)=N\O)C[C@@H]3O[C@H]1C[C@H](N)[C@@H](O)[C@H](C)O1 | > 11.4 µM | 26.1% | -24.2% | – | > 9.22 µM | inactive | > 46 µM | -16.4% [at 11.4 µM] | – | – | – | – | – |
| O=C(O)[C@H]1C2c3ccccc3C(c3ccccc32)[C@@H]1C(=O)NCC1CC1 | > 11.4 µM | 1.37% | -3.96% | 26.5% | > 9.22 µM | inactive | > 46 µM | 2.32% [at 11.4 µM] | – | -0.158% | – | – | – |
| N[C@@H](Cc1ccccc1)P(=O)(O)O | > 11.4 µM | -2.48% | – | -2.79% | > 9.22 µM | – | > 46 µM | 3.3% [at 11.4 µM] | – | – | – | – | – |
| O=C(N1CCOCC1)C1(c2ccccc2)CCNCC1 | > 11.4 µM | -2.66% | – | 8.97% | > 9.22 µM | inactive | > 46 µM | 3.92% [at 11.4 µM] | – | – | – | – | – |
| COc1ccc(C[C@@H]2C(=O)N[C@H](C)C(=O)N(C)[C@@H]3C(=O)N(C)[C@@H](Cc4ccc(O)c(c4)Oc4ccc(cc4)[C@H]3O)C(=O)N[C@@H](C)C(=O)N[C@H](C)C(=O)N2C)cc1 | > 11.4 µM | -121% (active) | – | -105% (active) | > 9.22 µM | inactive | > 46 µM | 3.04% [at 11.4 µM] | – | – | – | – | – |
| O=C(Nc1ccc([As](=O)(O)O)cc1)Nc1cccc(Cl)c1Cl | > 11.4 µM | -0.577% | 6.56% | – | > 9.22 µM | inactive | > 46 µM | 0.483% [at 11.4 µM] | – | – | – | – | – |
| Oc1ccc(CCNCc2cc3c(cc2Br)OCO3)cc1 | > 11.4 µM | -4.32% | -17% | 9.31% | > 9.22 µM | inactive | – | 0.159% [at 11.4 µM] | 0.316 µM (active) | -17.8% | -36.4% [at 11.4 µM] | 5.01 µM (active) | – |
| Nc1c(C(=O)Nc2ccc([As](=O)(O)O)cc2)cnc2nnnn12 | > 11.4 µM | 2.63% | 25.5% | -0.343% | > 9.22 µM | inactive | – | 0.733% [at 11.4 µM] | – | – | – | – | – |
| c1nc(N2CC2)c2cnn([C@@H]3CCCCO3)c2n1 | > 11.4 µM | 5.4% | – | -5.16% | > 9.22 µM | inactive | > 46 µM | 0.68% [at 11.4 µM] | – | – | – | – | – |
| S=P(C1CCCCC1)(C1CCCCC1)[C@H](c1cccnc1)N1CCCC1 | > 11.4 µM | 10.9% | 5.74% | -1.57% | > 9.22 µM | inactive | – | 0.158% [at 11.4 µM] | – | – | -61.4% [at 11.4 µM] | 1.26 µM (active) | 3.16 µM (active) |
| C[As+](C)(c1ccc(Br)c([N+](=O)[O-])c1)c1ccc(Br)c([N+](=O)[O-])c1.O=[N+]([O-])O | > 11.4 µM | 10.5% | -2.2% | – | > 9.22 µM | inactive | > 46 µM | -0.633% [at 11.4 µM] | – | – | – | – | – |
| Oc1c(Cl)c(Cl)c(Cl)c(Cl)c1Cl (tested in a mixture with another compound) | > 11.4 µM | -9.55% [middle of 4 runs] | – | -12.9% [middle of 4 runs] | > 9.22 µM | inactive | > 46 µM | 0.344% [at 11.4 µM] [middle of 4 runs] | – | – | – | – | – |
| CC[C@@H]1[C@@H]2Cc3ccc(O)cc3[C@@]1(CC)CCN2C | > 11.4 µM | -9.39% | 17.1% | 2.87% | – | inactive | – | 2.22% [at 11.4 µM] | – | – | – | – | – |
| CCNCCC1(CC)C(=O)NC(=O)NC1=O | > 11.4 µM | 0.916% | 11.4% | 2.13% | – | inactive | > 46 µM | 3.87% [at 11.4 µM] | – | – | – | – | – |
| Cc1ncc([N+](=O)[O-])n1CCN=[N+]=[N-] | > 11.4 µM | 3.02% | 5.75% | -11.7% | > 9.22 µM | inactive | – | 2.72% [at 11.4 µM] | – | – | – | – | – |
